Broadly, the inhibition is the change of the read-out against control, counted positive when it falls.

Active and inactive are the calls of the source. Rule as the data show it, unless noted: active = inhibition above about 25%; inactive = the rest.

In one test the target is Nuclear receptor coactivator 1 (Homo sapiens) (UniProt Q15788). Nature of the test: NCOA1 GAL4-fusion reporter inhibition – cell-based, luminescence, quadruplicate, confirmation (AID 588820;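 active = mean inhibition above 46.68%, the untreated control wells mean plus 3 SD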;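 also: 0% = DMSO wells and 100% = gossypol 36 µM treated wells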). The note with it: HEK293 GAL4-SRC1 luciferase reporter, at 3.6 µM, active compounds read high.
Chain of Nuclear receptor coactivator 1 (Homo sapiens) (Q15788 whole entry, looked up, the tested form may be a part): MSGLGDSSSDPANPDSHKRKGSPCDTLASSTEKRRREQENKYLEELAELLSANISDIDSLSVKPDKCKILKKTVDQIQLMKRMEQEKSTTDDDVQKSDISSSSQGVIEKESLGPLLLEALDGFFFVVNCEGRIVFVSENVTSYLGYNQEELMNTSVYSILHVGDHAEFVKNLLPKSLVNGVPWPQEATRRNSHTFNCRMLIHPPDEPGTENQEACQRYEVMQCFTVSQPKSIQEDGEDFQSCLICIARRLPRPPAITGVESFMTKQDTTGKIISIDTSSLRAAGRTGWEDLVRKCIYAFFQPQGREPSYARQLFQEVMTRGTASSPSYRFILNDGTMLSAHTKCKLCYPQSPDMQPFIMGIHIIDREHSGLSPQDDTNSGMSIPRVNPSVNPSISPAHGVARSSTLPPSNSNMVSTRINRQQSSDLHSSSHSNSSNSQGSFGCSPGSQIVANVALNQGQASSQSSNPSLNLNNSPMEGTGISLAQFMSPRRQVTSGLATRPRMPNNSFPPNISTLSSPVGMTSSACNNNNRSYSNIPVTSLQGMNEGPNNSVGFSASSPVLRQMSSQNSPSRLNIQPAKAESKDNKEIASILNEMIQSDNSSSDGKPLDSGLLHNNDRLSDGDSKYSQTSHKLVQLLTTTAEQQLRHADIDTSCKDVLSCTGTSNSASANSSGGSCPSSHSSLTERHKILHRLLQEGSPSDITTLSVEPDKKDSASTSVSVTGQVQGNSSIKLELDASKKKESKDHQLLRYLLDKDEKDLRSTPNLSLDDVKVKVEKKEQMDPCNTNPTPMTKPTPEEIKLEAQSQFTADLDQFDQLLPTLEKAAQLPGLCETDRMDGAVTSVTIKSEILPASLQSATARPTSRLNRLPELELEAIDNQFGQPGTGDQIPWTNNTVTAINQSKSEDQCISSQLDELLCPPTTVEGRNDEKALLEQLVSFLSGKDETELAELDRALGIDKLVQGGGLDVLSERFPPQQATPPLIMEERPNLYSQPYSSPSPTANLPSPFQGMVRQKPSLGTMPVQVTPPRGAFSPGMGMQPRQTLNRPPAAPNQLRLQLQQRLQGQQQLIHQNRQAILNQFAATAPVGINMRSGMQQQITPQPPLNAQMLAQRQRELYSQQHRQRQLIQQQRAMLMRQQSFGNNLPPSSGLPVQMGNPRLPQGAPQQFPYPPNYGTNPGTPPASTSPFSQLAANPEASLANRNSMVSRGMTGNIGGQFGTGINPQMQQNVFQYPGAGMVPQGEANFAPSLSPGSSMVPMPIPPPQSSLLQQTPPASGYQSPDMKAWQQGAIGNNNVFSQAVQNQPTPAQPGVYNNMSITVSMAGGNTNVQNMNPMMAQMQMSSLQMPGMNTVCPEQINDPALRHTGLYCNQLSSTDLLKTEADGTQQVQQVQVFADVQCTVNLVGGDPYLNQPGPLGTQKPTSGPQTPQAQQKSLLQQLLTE
In the case of `O=C(NC1CCCCC1)C(c1ccc(F)cc1)N(CCCN1CCOCC1)C(=O)c1ccc(CN2CCOCC2)o1` (stereo not given), the inhibition is -0.03% (inactive).
The same measure, in the same setting: for `O=C(NCc1ccccc1)c1cc(S(=O)(=O)N2CCCCC2)ccc1N1CCOCC1` the value was -1.88% (inactive); for `Cc1ccc(CNc2nc(-c3cccs3)nc3ccccc23)cc1`, -2.3% (inactive); for `COc1ccc(CN(CC(=O)NCc2ccccc2)C(=O)CCC(=O)Nc2cc(C)ccn2)cc1`, -7.07% (inactive).
Same read-out and setting: next, `COc1cc(OC)cc(C(=O)NNC(=O)c2ccccn2)c1`: 10.7% (inactive); `O=C(Nc1ccncc1)c1cccc(S(=O)(=O)N2CCc3ccccc32)c1`: -21.8% (inactive).
Same read-out and setting: for `COc1ccc(CN2CCN(C(=O)c3ccc(S(=O)(=O)N4CCCCCC4)cc3)CC2)cc1` the value was -2.25% (inactive).
Regarding `NS(=O)(=O)c1ccc(CNC(=O)c2cnccn2)cc1`, the inhibition is -22.2% (inactive).
Still for that read-out and setting: next, `Cc1cccc(C)c1NC(=O)C1(C)CCC(=O)N1c1cc(C(C)(C)C)nn1C` (stereo not given): -13.6% (inactive).
Same read-out and setting: next, `COc1ccc2cc3cc(C(=O)NCc4cccs4)oc3nc2c1`: 4.16% (inactive); `C/C(=N\NC(=O)Cc1ccc(Cl)cc1)c1ccccn1`: -28.3% (inactive).
Same read-out and setting: next, `O=C(NCc1cccc(C(F)(F)F)c1)c1csc([C@@H]2O[C@H](CO)[C@H](O)[C@H](O)[C@H]2O)n1`: -9.94% (inactive); `CN(CC(=O)Nc1ccc(Cl)c(C(F)(F)F)c1)C(=O)C1CC(=O)N(c2ccc3c(c2)OCCO3)C1` (stereo not given): 17.4% (inactive).
Take `CCOC(=O)c1c(NC(=O)COc2ccccc2C#N)sc2c1CC(C)(C)NC2(C)C`: the inhibition was -41.5% (inactive).
Still for that read-out and setting: for `COc1ccc(-n2nc(C(=O)NCC(=O)Nc3cc(OC)c(OC)c(OC)c3)c3ccccc3c2=O)cc1OC` the value was -43.4% (inactive); for `COc1ccc(C(O)(C(C)C)C(CN2CCOCC2)c2ccc(Cl)cc2)cc1` (stereo not given), 16.2% (inactive).
Consider `Cc1ccc(C)c(NC(=O)CCc2ccc(C)o2)c1`, for which the inhibition is 5.55% (inactive).
Turning to `O=C(Nc1ccc(Oc2ccccc2)cc1)c1csc([C@@H]2O[C@H](CO)[C@@H](O)[C@H]2O)n1`, the inhibition is -12.9% (inactive).
Turning to `CCc1ccc2oc(=O)cc(CN3CCN(Cc4ccccc4)CC3)c2c1`, the inhibition was -7.76% (inactive).
Still for that read-out and setting: next, `O=C(N[C@H]1c2ccccc2C[C@H]1O)[C@H]1O[C@@H](n2ccc(=O)[nH]c2=O)[C@H](O)[C@@H]1O`: -26.1% (inactive); `CSc1nc(N)nc2c1ncn2CC(=O)N1CCN(Cc2c(C)cc(C)cc2C)CC1`: -3.22% (inactive); `O=S(=O)(NCc1ccncc1)c1ccc(Br)s1`: -15.5% (inactive).
Still for that read-out and setting: next, `O=C(CNC(=O)c1ccco1)Nc1ccncc1`: -25.7% (inactive); `O=C(Nc1ccc(F)cc1F)c1c(C(F)(F)F)ccnc1Oc1cccc(C(F)(F)F)c1`: -2.06% (inactive); `COc1ccc(CCNC(=O)[C@H](CCSC)NC(=O)N2CCn3c2nc2ccccc23)cc1OC`: 1.44% (inactive).
Still for that read-out and setting: next, `CCCCCOC(=O)C1=C(C)NC(=O)NC1c1ccc([N+](=O)[O-])cc1` (stereo not given): -6.01% (inactive); `Cc1ccc(C(=O)NC2CCCc3c2cnn3-c2ccc(F)cc2F)cn1` (stereo not given): -17.5% (inactive).
Take `Cc1cccc(N2CCN(C(=O)CSc3nc4ccccc4nc3N3CC(C)OC(C)C3)CC2)c1C` (stereo not given): the inhibition was -26.1% (inactive).
In the case of `COc1ccc(OC)c(S(=O)(=O)NCC(c2ccc3c(c2)OCO3)N2CCOCC2)c1` (stereo not given), the inhibition was -16.7% (inactive).
The same measure, in the same setting: for `CN(C)c1ccncc1C(=O)Nc1ccc(F)cc1F` the value was -3.76% (inactive).
The same measure, in the same setting: for `CCCCC(=O)NC(c1ccc(N(CC)CC)cc1)c1ccc2cccnc2c1O` (stereo not given) the value was 69.3% (active).
The same measure, in the same setting: for `CC(C)(C)c1ccc(-c2cc(-c3ccccc3O)[nH]n2)cc1` the value was -42.5% (inactive); for `NC(CO)C(=O)NNCc1ccc(O)c(O)c1O` (stereo not given), -18.8% (inactive); for `CCOP(=O)(OCC)C(NC(=O)c1cccs1)c1ccccc1` (stereo not given), -44.8% (inactive).
In the case of `C=CCc1ccccc1OCC(=O)N/N=C/c1ccc(OC(C)=O)cc1OC(C)=O`, the inhibition is 16.6% (inactive).
Take `O=C(Cc1ccsc1)N1CCN(S(=O)(=O)c2cc(C(F)(F)F)cc(C(F)(F)F)c2)CC1`: the inhibition was -14.2% (inactive).
With `COc1ccc(CCNc2ncnc3c2[nH]c2cc(OC)c(OC)cc23)cc1OC`, the inhibition is -33.2% (inactive).
The same measure, in the same setting: for `Cc1nnc(N2CCCC(C(=O)NCc3ccc(OC(C)C)cc3)C2)c2nn(-c3ccccc3)c(C)c12` (stereo not given) the value was -12.5% (inactive); for `COc1cc2c(cc1OC)C(NC(=O)C(F)(F)F)CNC2=O` (stereo not given), 45.5% (inactive); for `CN1CCN(c2ccc(Cl)cc2NC(=O)CC2OC(=O)c3ccccc32)CC1` (stereo not given), -37.2% (inactive).

Test system in the next test: not listed separately
Nature of the test: repression of VP16-driven luciferase reporter – cell-based, luminescence, high throughput, counter-screen for SRC1 inhibitor project (AID 588824). The note with it: cell-based VP16 transactivation luciferase luminescence; at 3.6 µM; active compounds read high.
For `O=C(NC1CCCCC1)C(c1ccc(F)cc1)N(CCCN1CCOCC1)C(=O)c1ccc(CN2CCOCC2)o1` (stereo not given), the inhibition was 3.53% (inactive).
On the same count and under the same terms, for `O=C(NCc1ccccc1)c1cc(S(=O)(=O)N2CCCCC2)ccc1N1CCOCC1` the value was 11.3% (inactive); for `Cc1ccc(CNc2nc(-c3cccs3)nc3ccccc23)cc1`, 14.8% (inactive); for `COc1ccc(CN(CC(=O)NCc2ccccc2)C(=O)CCC(=O)Nc2cc(C)ccn2)cc1`, 0.36% (inactive).
Still for that read-out and setting: next, `COc1cc(OC)cc(C(=O)NNC(=O)c2ccccn2)c1`: 2.65% (inactive); `O=C(Nc1ccncc1)c1cccc(S(=O)(=O)N2CCc3ccccc32)c1`: 27.9% (active).
Take `COc1ccc(CN2CCN(C(=O)c3ccc(S(=O)(=O)N4CCCCCC4)cc3)CC2)cc1`: the inhibition is 25.6% (active).
The same measure, in the same setting: for `NS(=O)(=O)c1ccc(CNC(=O)c2cnccn2)cc1` the value was -8.37% (inactive); for `Cc1cccc(C)c1NC(=O)C1(C)CCC(=O)N1c1cc(C(C)(C)C)nn1C` (stereo not given), -5.42% (inactive); for `COc1ccc2cc3cc(C(=O)NCc4cccs4)oc3nc2c1`, 39.4% (active).
Regarding `C/C(=N\NC(=O)Cc1ccc(Cl)cc1)c1ccccn1`, the inhibition is 23.3% (inactive).
Still for that read-out and setting: for `O=C(NCc1cccc(C(F)(F)F)c1)c1csc([C@@H]2O[C@H](CO)[C@H](O)[C@H](O)[C@H]2O)n1` the value was -4.13% (inactive); for `CN(CC(=O)Nc1ccc(Cl)c(C(F)(F)F)c1)C(=O)C1CC(=O)N(c2ccc3c(c2)OCCO3)C1` (stereo not given), 14% (inactive); for `CCOC(=O)c1c(NC(=O)COc2ccccc2C#N)sc2c1CC(C)(C)NC2(C)C`, -13.1% (inactive).
The same measure, in the same setting: for `COc1ccc(-n2nc(C(=O)NCC(=O)Nc3cc(OC)c(OC)c(OC)c3)c3ccccc3c2=O)cc1OC` the value was -6.14% (inactive).
On the same count and under the same terms, next, `COc1ccc(C(O)(C(C)C)C(CN2CCOCC2)c2ccc(Cl)cc2)cc1` (stereo not given): 13.8% (inactive); `Cc1ccc(C)c(NC(=O)CCc2ccc(C)o2)c1`: -2.65% (inactive).
In the case of `O=C(Nc1ccc(Oc2ccccc2)cc1)c1csc([C@@H]2O[C@H](CO)[C@@H](O)[C@H]2O)n1`, the inhibition is 19.7% (inactive).
Still for that read-out and setting: for `CCc1ccc2oc(=O)cc(CN3CCN(Cc4ccccc4)CC3)c2c1` the value was 2.82% (inactive); for `O=C(N[C@H]1c2ccccc2C[C@H]1O)[C@H]1O[C@@H](n2ccc(=O)[nH]c2=O)[C@H](O)[C@@H]1O`, -8.81% (inactive); for `CSc1nc(N)nc2c1ncn2CC(=O)N1CCN(Cc2c(C)cc(C)cc2C)CC1`, 34.5% (active).
Still for that read-out and setting: for `O=S(=O)(NCc1ccncc1)c1ccc(Br)s1` the value was 28.8% (active).
Still for that read-out and setting: for `O=C(CNC(=O)c1ccco1)Nc1ccncc1` the value was -3.08% (inactive); for `O=C(Nc1ccc(F)cc1F)c1c(C(F)(F)F)ccnc1Oc1cccc(C(F)(F)F)c1`, -3.8% (inactive).
As for `COc1ccc(CCNC(=O)[C@H](CCSC)NC(=O)N2CCn3c2nc2ccccc23)cc1OC`, the inhibition was -3.22% (inactive).
The same measure, in the same setting: for `CCCCCOC(=O)C1=C(C)NC(=O)NC1c1ccc([N+](=O)[O-])cc1` (stereo not given) the value was 2.27% (inactive); for `Cc1ccc(C(=O)NC2CCCc3c2cnn3-c2ccc(F)cc2F)cn1` (stereo not given), 27.2% (active); for `Cc1cccc(N2CCN(C(=O)CSc3nc4ccccc4nc3N3CC(C)OC(C)C3)CC2)c1C` (stereo not given), 12.3% (inactive).
Same read-out and setting: next, `COc1ccc(OC)c(S(=O)(=O)NCC(c2ccc3c(c2)OCO3)N2CCOCC2)c1` (stereo not given): -6.55% (inactive); `CN(C)c1ccncc1C(=O)Nc1ccc(F)cc1F`: -9.03% (inactive).
Still for that read-out and setting: next, `CCCCC(=O)NC(c1ccc(N(CC)CC)cc1)c1ccc2cccnc2c1O` (stereo not given): 63.8% (active).
Regarding `CC(C)(C)c1ccc(-c2cc(-c3ccccc3O)[nH]n2)cc1`, the inhibition was -28.4% (inactive).
For `NC(CO)C(=O)NNCc1ccc(O)c(O)c1O` (stereo not given), the inhibition was -2.94% (inactive).
`CCOP(=O)(OCC)C(NC(=O)c1cccs1)c1ccccc1` (stereo not given): the inhibition is -3.21% (inactive).
On the same count and under the same terms, next, `C=CCc1ccccc1OCC(=O)N/N=C/c1ccc(OC(C)=O)cc1OC(C)=O`: -4.05% (inactive).
For `O=C(Cc1ccsc1)N1CCN(S(=O)(=O)c2cc(C(F)(F)F)cc(C(F)(F)F)c2)CC1`, the inhibition is 0.11% (inactive).
On the same count and under the same terms, next, `COc1ccc(CCNc2ncnc3c2[nH]c2cc(OC)c(OC)cc23)cc1OC`: -14.5% (inactive); `Cc1nnc(N2CCCC(C(=O)NCc3ccc(OC(C)C)cc3)C2)c2nn(-c3ccccc3)c(C)c12` (stereo not given): -13.1% (inactive).
With `COc1cc2c(cc1OC)C(NC(=O)C(F)(F)F)CNC2=O` (stereo not given), the inhibition was 22.3% (inactive).
The same measure, in the same setting: for `CN1CCN(c2ccc(Cl)cc2NC(=O)CC2OC(=O)c3ccccc32)CC1` (stereo not given) the value was -6.69% (inactive).

Values taken from PubChem BioAssay.
